Laboratory results reported in the OligoGym collection.

These sequences were tested against TRAPPC2 (assay: pooled miR-30 sensor sort-seq; sequence = guide strand). Settings: shRNA.
Also: reference of the scale not given here.

Point of comparison: TTATTCCATCTTCTTGTCTTAT, sensor-assay potency score (higher = more potent) -1.23. Against it:
- TATTCCATCTTCTTGTCTTATG — lower, -1.41
- TTGTCTTATGTCATGAAGCATA — lower, -1.65
- ATGCACTTGATCGAATAGGAGA — lower, -1.42
- TATATAAATCATAAACATCAGT — higher, -0.905
- TGTCAAATGCACTTGATCGAAT — higher, -0.613
- ATGAGCTATGAACTGGTTCAGA — lower, -1.51
- TCGTTGAACTTGTCCACAGTTT — higher, -0.427
- TTTCTGTCAAATGCACTTGATC — lower, -1.44
- TTGATCGAATAGGAGAATTGGG — higher, -0.578

The sequences below were run against TRIL in the same assay as above. Settings: shRNA.

Point of comparison: AACTTGTTGAAGTCGCATGGGT, sensor-assay potency score (higher = more potent) -0.301. Against it:
- TAGAAATCGCCCCTGCTGCTGG — lower, -0.425
- TAGGTGAGCACGTCGTGGGGGC — higher, -0.151
- TTCTTGTGCAGGTCTAGGGACT — lower, -1.42
- TTGGTTATGAAGTTGCCGCCGA — higher, -0.156
- TTGCACAGAATGAACTTGTTGA — higher, 0.574
- TTGACTAGACTCTCCAGGCCCT — higher, -0.105
- ATGAACTTGTTGAAGTCGCATG — lower, -1.34
- TTGCCGTCTAGATCCAGCCGAT — lower, -0.561
- TTGTACTGCAGGTCCAGCCGTC — higher, -0.188
- TTGCAGCTGCTGGTCATCCAGG — lower, -1.05
- TACAGCTCTTCCAGCCGCGAGA — lower, -1.34

These sequences were tested against TRIM23 in the same assay as above. Settings: shRNA.

Point of comparison: TTAATTTGTGTTTTCCACCTAC, sensor-assay potency score (higher = more potent) 0.335. Against it:
- TTTGTTAGCAAAAATCAGGAGC — lower, -0.0645
- TTGTAGAATGAGTAACTTGAGA — lower, -0.898
- TAGAGGAACTCGCCTGTGCTTT — lower, -1.17
- TAGTTTGACAACCTTCTTCCAA — lower, -0.272
- ATCAACAACACTTAGAGCCATT — lower, -1.25
- TTTTGGTCCAATGTGAACTCGA — lower, 0.0711
- TGCAACTTCTGTAAACTGCTGC — higher, 0.44
- TTTAACTTAAACAAGATAGTAG — higher, 0.417
- TAAGCTCGAATACATGACCGGG — lower, -0.886
- TATCTAAAATTGATGCTCGGAT — lower, -0.778
- AACTCTACAATCATCCTGCTGC — higher, 0.546
- TCAGCTAGAGGAACTCGCCTGT — higher, 0.453
- TTCTTCTGCAGCTCCATACTGA — lower, -0.628
- TAATCTGAGATTTCCTCTGTGA — higher, 0.349
- TTTTCCGTTAACAACTTTGCAA — lower, -0.567
- TATGCACACAAACTACACCTGT — lower, -0.275
- TAAAATTGATGCTCGGATCTGA — higher, 0.781
